Mdm2 MdmX PPI: inhibitors of human Mdm2-MdmX association, primary screen, cell-based, luminescence, split luciferase, SaOS-2, uHTS; Protein Mdm4 (Homo sapiens) + E3 ubiquitin-protein ligase Mdm2 (Homo sapiens), …; SaOS-2 split-luciferase Mdm2/MdmX complementation; inhibition, % at 8 µM; actives 3% (n = 330,000); AID 485346, 2010;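 active means inhibition of at least 50% at 8 µM in the primary screen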
Beta cell apopt: inhibitors of cytokine-induced beta cell apoptosis, primary screen, luminescence; INS-1E cytokine-induced death, ATP luminescence, 48 h; percent of positive-control rescue, neutral wells zero; protection from apoptosis, % (concentration not given with the values); actives 0.8% (n = 300,000); AID 435005, 2010;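 active means Every replicate reaches about 75%, or at least half do and their mean reaches it too, limit read from the data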;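 further: 0% = cytokine-treated negative control wells and 100% = positive control rescue; higher means more ATP so stronger rescue from cytokine killing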
697 NFkB inh: inhibitors of PMA/ionomycin-induced NF-kB reporter, 697 cells, primary screen, B-cell NF-kB inhibitor project, cell-based, luminescence, uHTS | 697 B-cell NF-kB luciferase reporter, 16 h | inhibition, % at 4 µM | actives 0.33% (n = 330,000) | AID 435022, 2010; in the data active means inhibition above about 35%
Jurkat NFkB inh: inhibitors of induced NF-kB luciferase reporter, primary screen, TCR NF-kB activation inhibitor project, cell-based, luminescence, uHTS. actives 0.53% (n = 330,000). Jurkat, PMA/ionomycin-induced NF-kB luciferase reporter. inhibition, % at 4 µM; in the data active means inhibition above about 50%
Bfl-1 A1 inh: caspase 3/7 activation in MEF A1-2A-BIM cells, primary screen, A1 inhibitor project, cell-based, luminescence, HTS; Caspase-Glo 3/7 luminescence, 3 h; percent of clofoctol response, vehicle zero; caspase activation, % (concentration not given with the values); actives 0.066% (n = 330,000);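 active means over half of replicate activation scores above 10%, or exactly half above 10 with the replicate mean above 10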
NTR1 ag: agonists of human NTR1, primary screen, imaging, U2OS cells, beta-arrestin-GFP, high content; NTR1-U2OS beta-arrestin-GFP spot imaging, agonist mode; AID 493036, 2011; actives 0.17% (n = 330,000); activation, % at 20 µM; Neurotensin receptor type 1 (Homo sapiens), P30989;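 active means activation at or above 40% of the spot to cytoplasm intensity ratio, with at least 20 cells analyzed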;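 further: 0% = DMSO without peptide and 100% = 100 nM NTR1 peptide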
Mdm2-MdmX conf: Mdm2-MdmX complex disruptors, retested hits, confirmation, luminescence, single concentration; inhibition, % at 8 µM; shares compounds with Mdm2 MdmX PPI; actives 55% (n = 10,000); Mdm2-MdmX binding, luminescent assay; in the data active means inhibition above about 40%
FLuc counter: full-length luciferase signal inhibition, confirmation, counter-screen for Mdm2/MdmX interaction inhibitor project, cell-based, single concentration, SaOS-2; inhibition, % at 8 µM; SaOS-2 full-length luciferase counterscreen, luminescence; actives 77% (n = 6,200); shares compounds with Mdm2 MdmX PPI;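 active means mean inhibition at 8 µM reaching about 37%, which flags the compound as non-specific, limit read from the data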;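 further: p53-null SaOS-2 cells with luciferase driven by a doxycycline-inducible promoter; compound on cells about two nights before reading with doxycycline added after day one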
Starred values were filed as active, the others as inactive; x = not tested or not shown. Shown are actives, neighbours in structure and some others; about 3.8% of the full set was active somewhere.

SMILES	Mdm2 MdmX PPI	Beta cell apopt	697 NFkB inh	Jurkat NFkB inh	Bfl-1 A1 inh	NTR1 ag	Mdm2-MdmX conf	others
O=C(COC(=O)c1ccccc1OCc1ccccc1Cl)NC1CCS(=O)(=O)C1 (centres undefined)	-15.1	5.7	-0.2	-0.5	0.2	-1.8	x
Cc1cc(NC(=O)COC(=O)CCS(=O)(=O)c2cc(Cl)ccc2Cl)no1	12.4	-8.7	18.4	13.3	0.2	1.4	x
CCCCCCC(=O)N1C/C=C\C(c2ccc(OC)cc2)N(Cc2ccc(F)cc2)C(=O)C1 (centres undefined)	1.9	-4.0	-16.5	-1.9	0.3	1.6	x
Cc1cc(C)nc(SCC(=O)c2ccc(O)c(O)c2)n1	7.0	2.0	-8.5	-26.4	0.7	0.6	x
Cc1cc(C)c(-c2c(O)c3cccnc3n(C)c2=O)c(C)c1	-14.8	-2.8	6.7	-8.0	0.6	0.4	x
Cc1ccc(C(=O)N[C@@H](Cc2ccccc2)C(=O)N2CCC3(CC2)NCCc2[nH]cnc23)cc1C	-15.6	-1.3	0.0	-2.9	0.6	0.8	x
CCOc1ccc2nc(NC(=O)Nc3ccccc3)sc2c1	-141.1	3.5	-171.8	-122.6	-1.4	-0.1	x
COc1ccc2c(c1)c(C(=O)N/N=C/c1ccc(Br)cc1)c(C)n2C	56.2*	x	-30.4	40.9	-0.2	2.2	39.5	FLuc counter=54.0*
COc1ccc(C[C@H]2CN3C(=NC[C@@H]3Cc3ccccc3)N2CCNC(=O)c2ccc(C)c(Br)c2)cc1	100.3*	50.4	15.0	10.1	-1.4	30.4	41.8*	FLuc counter=56.7*
CC(C(=O)Nc1cccc(C#N)c1)N(C)CCOc1ccccc1 (centres undefined)	-2.8	1.7	16.0	10.0	0.3	1.8	x
Cc1cc(C)n(C(=O)/C(C#N)=N/Nc2cc(Cl)cc(Cl)c2)n1	89.4*	26.7	-43.6	-3.2	-0.4	4.3	87.7*	FLuc counter=50.7*
Cc1ccccc1CN1CCN(c2nc3ccccc3s2)CC1	-124.3	-3.4	-174.2	-108.8	0.8	5.5	x
Cc1ccccc1-c1nnc(SCC(=O)N2CCCC2)o1	-11.9	-8.0	-31.7	-65.8	-0.3	0.1	x
Cc1cc(OCC(=O)NNC(=S)NC(=O)c2ccc(Br)o2)ccc1Cl	47.6	5.8	11.2	-15.6	0.6	1.1	x
O=C(NCc1nc2ccccc2[nH]1)C1=C[C@H](C2CCCCC2)C[C@H](OCCCCO)O1	-3.6	5.3	-8.4	5.8	0.4	2.1	x
O=C1c2ccccc2/C(=C\c2ccc3[nH]ccc3c2)N1c1ccccc1	11.5	-4.8	-52.7	17.2	-0.3	3.0	x
Cc1ccccc1NC(=O)CN1C(=O)NC2(CCCCCCC2)C1=O	-7.2	x	-11.3	9.8	x	1.1	x
COC(=O)C1=C(C)N(Cc2ccccc2)C(=NCCc2c[nH]c3ccccc23)N[C@H]1c1cccc(C(F)(F)F)c1	100.5*	1.8	-6.1	-2.9	0.4	17.3	40.7*	FLuc counter=58.0*
CC(NC(=O)c1cc(-c2ccc(Br)cc2)on1)c1ccccc1 (centres undefined)	54.1*	-3.7	7.9	-9.9	1.5	1.5	7.5
COc1ccc(-c2oc3ncnc(NCCCN(C)C)c3c2-c2ccc(OC)cc2)cc1	96.6*	8.4	-21.4	32.4	1.8	1.7	42.0*	FLuc counter=28.6
Nc1nnc(N)c2ccccc12	-13.7	-3.9	5.3	-3.5	-0.5	1.6	x
CCCCCc1cc(=O)oc2c(C(CCN3CCCCC3)c3cc(OC)c(OC)c(OC)c3)c(OC)cc(OC)c12 (centres undefined)	97.8*	30.0	-5.8	29.1	1.1	32.2	46.5*	FLuc counter=26.6
COC(=O)[C@H]1[C@H]2C[C@@H]3c4[nH]c5cc(OC)ccc5c4CCN3C[C@H]2C[C@@H](OC(=O)c2ccc(N)cc2)[C@@H]1OC	13.8	5.7	20.5	-2.5	0.1	0.6	x
O=C(c1ccco1)N1CCN(C(=O)c2cn(-c3ccccc3)nc2-c2ccc(F)cc2)CC1	-14.3	x	4.3	-17.0	x	-0.2	x
Cc1cccc(Nc2nc(N3CCOCC3)nc(N3CCOCC3)n2)c1	51.3*	2.1	31.1	-24.8	1.1	-0.8	35.8
SMILES	Mdm2 MdmX PPI	Beta cell apopt	697 NFkB inh	Jurkat NFkB inh	Bfl-1 A1 inh	NTR1 ag	Mdm2-MdmX conf	others
COc1ccc(CNC(=O)C[C@H]2C[C@H](C(=O)N3CCCCC3)[C@@]3(CCc4ccccc4)c4[nH]c5ccc(Cl)cc5c4CCN3C2=O)cc1OC	55.1*	x	-10.6	x	x	9.3	1.4
O=C(Nc1ccc(S(=O)(=O)N2CCCCCC2)cc1)c1[nH]ncc1[N+](=O)[O-]	51.6*	-10.8	-50.3	-25.1	-5.9	1.6	35.7
CC(C)C[C@H](NC(=O)c1nc[nH]c1C(=O)N[C@@H](CC(C)C)C(=O)OC(C)(C)C)C(=O)OC(C)(C)C	80.1*	71.7	18.7	10.5	-2.8	27.1	7.4
Cc1ccc(NC(=O)CSc2nsc(SCC(=O)Nc3ccc(C)cc3C)c2C#N)c(C)c1	83.0*	8.9	14.1	-10.5	-0.7	-0.9	22.9
C=CCN1C(=O)C(O)(CC(=O)c2ccco2)c2cc(Br)ccc21 (centres undefined)	58.9*	-3.7	2.4	9.1	-0.5	0.0	35.1
COc1ccc(C2=Nn3c(nnc3C3CCCCC3)SC2)cc1OC	48.9	-9.4	0.4	16.5	0.1	1.4	x
CCOc1cc2[nH]c(=S)n(CC3CCCO3)c(=O)c2cc1OCC (centres undefined)	6.7	6.1	24.3	0.5	-0.7	7.7	x
COc1ccc(NC(=O)/C(C#N)=C\c2cc(C)n(-c3ccc4c(c3)OCO4)c2C)cc1	58.4*	20.8	-53.9	46.1	0.6	-1.2	54.9*	FLuc counter=75.2*
CC(C)(C)c1ccc(/C=C/C(=O)Nc2cccnc2)cc1	-141.7	-0.7	2.3	-142.1	-7.8	3.7	x
C=CCc1cccc(/C=N/NC(=O)CNc2ccccc2OC)c1O	69.2*	-3.1	9.6	21.4	0.4	4.2	55.0*	FLuc counter=28.3
Clc1cccc(-c2ccc(-c3nc4ccccn4c3NCc3ccccc3)cc2)c1	59.3*	x	-16.0	-7.5	x	5.2	-57.1
C=CCn1c(SCC(=O)c2[nH]c(C)c(C(=O)OCC)c2C)nc2scc(-c3ccccc3)c2c1=O	95.2*	-3.7	3.7	2.7	0.7	1.8	60.0*	FLuc counter=46.3*
CCOc1ccc(NC(=O)Nc2cc(C(C)C)ccc2C)cc1	29.6	x	2.4	-1.1	x	1.3	x

Source: PubChem BioAssay
